Source: PubChem BioAssay (EPA / NIEHS)
Active and inactive are the calls of the source. The calls were made as follows: active = hit-call score of the fitted dose curve at least 0.9, where 1 is the maximum; inactive = score below 0.9.

Assays:
[1] = read-out: TIMP metallopeptidase inhibitor 2 (TIMP2), TIMP2 (gene 7077); experiment: BSK_KF3CT_TIMP2: BioMAP Diversity Plus: KF3CT Assay for TIMP metallopeptidase inhibitor 2 (TIMP2) Biomarker Activity (AID 2283071); details: primary human keratinocytes with fibroblasts; actives raise or lower the signal
How it was run: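 Keratinocyte–fibroblast co-culture, 24 h exposure; TIMP-2 ELISA, DMSO-normalised bidirectional fit. Parallel SRB (0.1%, TCA-fixed, 560 nm) total-protein staining gauges cytotoxicity.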

[2] = read-out: Transforming growth factor beta 1 (TGFb1), TGFB1 (gene 7040); experiment: BSK_KF3CT_TGFb1: BioMAP Diversity Plus: KF3CT Assay for Transforming growth factor beta 1 (TGFb1) Biomarker Activity (AID 2283072); details: primary human keratinocytes with fibroblasts; actives raise or lower the signal
How it was run: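 Signal changes in either direction, relative to DMSO, define activity here. TGF-b1 is read by ELISA from a human keratinocyte-fibroblast co-culture 24 h post-dose.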

[3] = read-out: C-C motif chemokine 2 (Homo sapiens) (UniProt P13500); experiment: BSK_KF3CT_MCP1: BioMAP Diversity Plus: KF3CT Assay for Monocyte Chemoattractant Protein 1 (MCP1/CCL2) Biomarker Activity (AID 2283073); details: primary human keratinocytes with fibroblasts; actives raise or lower the signal
How it was run: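 ELISA readout of MCP-1 after 24 h chemical dosing of a human skin primary co-culture of keratinocytes and foreskin fibroblasts. Activity was fitted in both directions against DMSO.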

[4] = read-out: Matrix Metallopeptidase 9 (MMP9), MMP9 (gene 4318); experiment: BSK_KF3CT_MMP9: BioMAP Diversity Plus: KF3CT Assay for Matrix Metallopeptidase 9 (MMP9) Biomarker Activity (AID 2283074); details: primary human keratinocytes with fibroblasts; actives raise or lower the signal;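 as to AC50: MMP9 protein level quantified by ELISA in the co-culture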
How it was run: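 Human keratinocyte/foreskin fibroblast co-culture; compound added; 24 h; MMP-9 by ELISA; bidirectional fit vs DMSO baseline.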

[5] = read-out: urokinase plasminogen activator (uPA), PLAU (gene 5328); experiment: BSK_KF3CT_uPA: BioMAP Diversity Plus: KF3CT Assay for urokinase plasminogen activator (uPA) Biomarker Activity (AID 2283075); details: primary human keratinocytes with fibroblasts; actives raise or lower the signal
How it was run: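 ELISA readout of uPA, analyzed for signal gain or loss relative to DMSO, from a human primary keratinocyte–foreskin fibroblast co-culture measured 24 h after chemical treatment.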

CD40, CD40 (gene 958) [6] = experiment: BSK_LPS_CD40: BioMAP Diversity Plus: LPS Assay for CD40 Biomarker Activity (AID 2283076); details: primary human HUVEC with PBMC; actives raise or lower the signal
How it was run: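 Cells were dosed, incubated 24 h, then assayed for CD40 by ELISA. Gain or loss of signal was analysed relative to DMSO controls. The culture paired human umbilical vein endothelium with peripheral blood mononuclear cells.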

[7] = read-out: E-selectin (Homo sapiens) (UniProt P16581); experiment: BSK_LPS_Eselectin: BioMAP Diversity Plus: LPS Assay for Eselectin Biomarker Activity (AID 2283077); details: primary human HUVEC with PBMC; actives raise or lower the signal
How it was run: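 Primary human vascular co-culture (endothelium plus PBMC) was dosed with chemical, then E-selectin quantified by ELISA at 24 h. Endpoint values derive from bidirectional curve fitting relative to DMSO.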

[8] = read-out: Interleukin-8 (IL8), CXCL8 (gene 3576); experiment: BSK_LPS_IL8: BioMAP Diversity Plus: LPS Assay for Interleukin-8 (IL8) Biomarker Activity (AID 2283078); details: primary human HUVEC with PBMC; actives raise or lower the signal
How it was run: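 Readout is IL-8 by ELISA, taken 24 h after compounds were added to LPS-stimulated endothelial/PBMC co-cultures. Both increases and decreases relative to DMSO control were scored through bidirectional fitting.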

[9] = BSK_LPS_SRB: Viability Assessment in the BioMAP Diversity Plus: LPS Assay (AID 2283079); details: primary human HUVEC with PBMC;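 also: total protein by sulforhodamine B absorbance as a cytotoxicity measure; measured one day after compound addition; fitted in both directions against DMSO so loss or gain of signal counts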
How it was run: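 Readout is SRB absorbance at 560 nm (0.1% stain, TCA-fixed parallel cultures) as a total-protein cytotoxicity measure. Cells: primary human umbilical vein endothelium plus peripheral blood mononuclear cells, 24 h after chemical exposure; DMSO served as baseline.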

[10] = read-out: Monocyte Chemoattractant Protein-1 (MCP1), CCL2 (gene 6347); experiment: BSK_LPS_MCP1: BioMAP Diversity Plus: LPS Assay for Monocyte Chemoattractant Protein-1 (MCP1) Biomarker Activity (AID 2283081); details: primary human HUVEC with PBMC; actives raise or lower the signal;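 as to AC50: secreted MCP-1 protein quantified by ELISA in culture supernatant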
How it was run: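 Human endothelial–PBMC co-cultures were dosed with chemical, then LPS-driven MCP-1 levels were quantified by ELISA at 24 h. Activity in either direction was fitted versus DMSO negative control.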

[11] = BSK_LPS_PGE2: BioMAP Diversity Plus: LPS Assay for Prostaglandin E2 (PGE2) Biomarker Activity (AID 2283082); details: primary human HUVEC with PBMC; actives raise or lower the signal;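 as to AC50: secreted prostaglandin E2 measured by ELISA in LPS-stimulated co-culture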
How it was run: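 Endpoint derived from bidirectional curve fitting versus DMSO of ELISA-measured PGE2 in LPS-stimulated human primary vascular co-culture (HUVEC with PBMC) harvested at 24 h.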

[12] = read-out: Macrophage colony-stimulating factor (MCSF), CSF1 (gene 1435); experiment: BSK_LPS_MCSF: BioMAP Diversity Plus: LPS Assay for Macrophage colony-stimulating factor (MCSF) Biomarker Activity (AID 2283083); details: primary human HUVEC with PBMC; actives raise or lower the signal
How it was run: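 ELISA readout of M-CSF after 24 h compound exposure in a human endothelial/PBMC co-culture. Activity, in either direction, is fitted relative to DMSO vehicle.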

[13] = read-out: Tissue Factor, F3 (gene 2152); experiment: BSK_LPS_TissueFactor: BioMAP Diversity Plus: LPS Assay for Tissue Factor Biomarker Activity (AID 2283084); details: primary human HUVEC with PBMC; actives raise or lower the signal
How it was run: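 ELISA signal for cell-surface Tissue Factor (CD142) was read 24 h after compound dosing of an LPS-stimulated human endothelial–PBMC primary co-culture. Gain or loss of signal was scored relative to DMSO.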

[14] = read-out: Tumor necrosis factor (Homo sapiens) (UniProt P01375); experiment: BSK_LPS_TNFa: BioMAP Diversity Plus: LPS Assay for Tumour Necrosis Factor alpha (TNFa) Biomarker Activity (AID 2283085); details: primary human HUVEC with PBMC; actives raise or lower the signal
How it was run: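 Primary human vascular co-culture of HUVEC and PBMC; TNFa ELISA 24 h after treatment, analysed as increase or decrease relative to DMSO control.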

[15] = read-out: Vascular cell adhesion molecule 1 (VCAM1), VCAM1 (gene 7412); experiment: BSK_LPS_VCAM1: BioMAP Diversity Plus: LPS Assay for Vascular cell adhesion molecule 1 (VCAM1) Biomarker Activity (AID 2283086); details: primary human HUVEC with PBMC; actives raise or lower the signal
How it was run: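 Primary human vascular co-culture (umbilical vein endothelium plus PBMC) stimulated with LPS received chemical; 24 h later VCAM-1 was read by ELISA. Overt cytotoxicity was assessed by sulforhodamine B staining of parallel cultures at the same time point.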

CD38, CD38 (gene 952) = experiment: BSK_SAg_CD38: BioMAP Diversity Plus: SAg Assay for CD38 Biomarker Activity (AID 2283087); details: primary human HUVEC with PBMC; actives raise or lower the signal
How it was run: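 Fluorescence ELISA of cell-surface CD38 served as the read-out, with either increase or decrease fitted against DMSO controls. Cells were a human umbilical vein endothelium plus PBMC co-culture under SEB/TSST-1 stimulation, measured 24 h after dosing.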

CD40, CD40 (gene 958) [16] = experiment: BSK_SAg_CD40: BioMAP Diversity Plus: SAg Assay for CD40 Biomarker Activity (AID 2283088); details: primary human HUVEC with PBMC; actives raise or lower the signal
How it was run: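 Compounds were dosed onto a human primary endothelial–PBMC co-culture, and after 24 h CD40 was quantified by ELISA using a fluorescence signal. Activity in either direction was fitted relative to DMSO.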

CD69, CD69 (gene 969) = experiment: BSK_SAg_CD69: BioMAP Diversity Plus: SAg Assay for CD69 Biomarker Activity (AID 2283089); details: primary human HUVEC with PBMC; actives raise or lower the signal;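 as to AC50: cell surface CD69 protein quantified by ELISA with fluorescence detection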
How it was run: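 HUVEC co-cultured with PBMC were dosed with chemical, and CD69 was measured by ELISA with fluorescence read-out 24 h later. Bidirectional curve fitting used DMSO as negative control and activity baseline.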

[17] = read-out: Monocyte Chemoattractant Protein-1 (MCP1), CCL2 (gene 6347); experiment: BSK_SAg_MCP1: BioMAP Diversity Plus: SAg Assay for Monocyte Chemoattractant Protein-1 (MCP1) Biomarker Activity (AID 2283090); details: primary human HUVEC with PBMC; actives raise or lower the signal
How it was run: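 MCP-1 levels in the endothelial–PBMC SAg co-culture were quantified by ELISA at 24 h post-dosing; both increases and decreases versus DMSO scored. Cytotoxicity monitored by SRB total protein in parallel cultures.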

[18] = read-out: Interleukin-1 alpha (IL1a), IL1A (gene 3552); experiment: BSK_LPS_IL1a: BioMAP Diversity Plus: LPS Assay for Interleukin-1 alpha (IL1a) Biomarker Activity (AID 2283080); details: primary human HUVEC with PBMC; actives raise or lower the signal
How it was run: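 ELISA read-out of IL-1 alpha from a human primary vascular co-culture (endothelium plus PBMC) under LPS, sampled 24 hours post-dosing. Activity was fitted in both directions relative to DMSO controls.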

Measured: AC50

Tumor necrosis factor (Homo sapiens), sequence (P01375 whole entry, looked up): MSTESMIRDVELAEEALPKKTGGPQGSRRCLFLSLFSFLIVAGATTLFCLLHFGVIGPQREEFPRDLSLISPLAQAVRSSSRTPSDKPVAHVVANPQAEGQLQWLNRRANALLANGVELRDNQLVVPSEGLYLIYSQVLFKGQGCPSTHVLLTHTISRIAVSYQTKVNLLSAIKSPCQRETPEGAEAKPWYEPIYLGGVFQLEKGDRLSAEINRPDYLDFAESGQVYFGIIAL
E-selectin (Homo sapiens), sequence (P16581 whole entry, looked up): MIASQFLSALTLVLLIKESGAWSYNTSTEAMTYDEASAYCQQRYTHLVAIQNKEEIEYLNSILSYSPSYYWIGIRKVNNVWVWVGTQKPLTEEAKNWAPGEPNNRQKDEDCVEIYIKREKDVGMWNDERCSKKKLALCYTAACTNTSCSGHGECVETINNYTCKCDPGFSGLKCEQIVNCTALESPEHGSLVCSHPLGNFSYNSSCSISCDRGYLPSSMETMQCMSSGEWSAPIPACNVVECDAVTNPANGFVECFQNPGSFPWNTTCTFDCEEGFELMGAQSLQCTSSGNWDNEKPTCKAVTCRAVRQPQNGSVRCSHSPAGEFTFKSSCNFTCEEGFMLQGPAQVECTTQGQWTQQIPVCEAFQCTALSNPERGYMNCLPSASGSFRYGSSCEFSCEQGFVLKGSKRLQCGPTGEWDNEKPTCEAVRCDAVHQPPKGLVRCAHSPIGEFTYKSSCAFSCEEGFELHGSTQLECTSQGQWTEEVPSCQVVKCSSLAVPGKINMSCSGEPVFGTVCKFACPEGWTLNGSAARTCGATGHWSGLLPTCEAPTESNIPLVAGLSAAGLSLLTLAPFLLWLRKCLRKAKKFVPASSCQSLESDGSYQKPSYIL

Oc1ccc2ccc3cccc4ccc1c2c34
inactive: [3] | [5]
active: [1] 31.3 µM | [2] 31.7 µM | [4] 15.3 µM | CD40, CD40 (gene 958) [6] 20 µM | [7] 31.4 µM | [8] 30.5 µM | [9] 32 µM | [10] 29.7 µM | [11] 4.03 µM | [12] 30.4 µM | [13] 34.4 µM | [14] 33 µM | [15] 35.3 µM | CD38, CD38 (gene 952) 16.5 µM | CD40, CD40 (gene 958) [16] 23.3 µM | CD69, CD69 (gene 969) 31.9 µM | [17] 29.5 µM

Clc1ccc(Cl)c(Cl)c1
not listed: [11]
inactive: all other assays above

CC(O)CCO (stereo not drawn)
not listed: [11] | CD38, CD38 (gene 952)
inactive: all other assays above

Nc1ccc([N+](=O)[O-])cc1
not listed: CD38, CD38 (gene 952)
inactive: all other assays above

c1ccc2c(c1)oc1ccccc12
not listed: [18]
inactive: all other assays above

Nc1cc(Cl)cc(C(=O)O)c1Cl
inactive: all assays above

Cc1ccc(N)cc1
not listed: CD38, CD38 (gene 952)
inactive: all other assays above
